Data as given in PubChem BioAssay (Tox21).
“And” between values parts separate entries of the source, which are not always exact repeats. Equal values may be shown once. Records with an inconclusive call do not appear. A call without a number means that no potency is given here. A structure can be active in one record and inactive in another. The source made the active and inactive calls. Unless noted, the call rests on the fitted dose curve; in most records, active means well fitted curve in the direction sought with a large enough effect in the repeat runs; inconclusive means weak or mixed curves; inactive means no such curve, though single readings can be large; an effect the other way counts as inactive or inconclusive.

Assays:
[1] = qHTS assay to identify small molecule antagonists of the androgen receptor (AR) signaling pathway using the MDA cell line in the presence of 0.5 nM R1881 - cell viability counter screen (AID 1259242); further: nearly all actives have a fitted effect of over 45% in size
Procedure, shortened: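 Cells seeded at 3,000/well and allowed 5 hr at 37C, 0% CO2 before compound transfer and R1881 (0.5 nM final) addition; 16 hr later, live-cell protease fluorescence indicated cytotoxicity.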

[2] = molecular target: Estrogen receptor (Homo sapiens) (UniProt P03372); test: qHTS assay to identify small molecule antagonists of the estrogen receptor alpha (ER-alpha) signaling pathway using the BG1 cell line in the presence of 0.1 nM 17-beta-estradiol (AID 1259244); further: nearly all actives have a fitted effect of over 50% in size; further: potency means the concentration at half of the fitted maximal effect
Chain of Estrogen receptor (Homo sapiens) (P03372 whole entry, looked up): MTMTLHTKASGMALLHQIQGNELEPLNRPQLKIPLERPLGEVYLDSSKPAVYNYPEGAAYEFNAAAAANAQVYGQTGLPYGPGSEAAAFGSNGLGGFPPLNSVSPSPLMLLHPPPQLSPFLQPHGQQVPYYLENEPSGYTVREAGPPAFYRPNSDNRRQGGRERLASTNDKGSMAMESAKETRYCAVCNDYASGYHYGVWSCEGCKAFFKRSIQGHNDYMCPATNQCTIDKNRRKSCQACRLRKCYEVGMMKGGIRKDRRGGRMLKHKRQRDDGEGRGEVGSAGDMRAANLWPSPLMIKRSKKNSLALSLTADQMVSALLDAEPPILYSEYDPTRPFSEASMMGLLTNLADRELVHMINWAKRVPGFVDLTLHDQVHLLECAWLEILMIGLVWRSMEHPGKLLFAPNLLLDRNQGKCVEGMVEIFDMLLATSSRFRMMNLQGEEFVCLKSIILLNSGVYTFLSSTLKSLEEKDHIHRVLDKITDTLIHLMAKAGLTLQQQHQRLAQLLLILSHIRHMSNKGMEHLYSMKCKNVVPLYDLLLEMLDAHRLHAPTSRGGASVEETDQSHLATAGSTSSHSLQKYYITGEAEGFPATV
Procedure, shortened: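 Luciferase signal from VM7Luc4E2 ERE-reporter cells, co-dosed with test compound and 0.1 nM final 17beta-estradiol for 22 h, read with ONE-Glo.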

[3] = qHTS assay to identify small molecule phospholipidosis (PLD) inducers (AID 1259344; active means well fitted curve in the direction sought with a large enough effect; an effect the other way counts as inactive or inconclusive)
Procedure, shortened: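 Read-out is LipidTOX Red fluorescence (ex 595/em 615) imaged in HepG2 cells after 24 h compound exposure at 37 C, with Hoechst nuclear counterstain (ex 352/em 461) allowing per-cell normalisation.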

[4] = qHTS assay to identify small molecule HDAC inhibitors - cell viability counter screen (AID 1259365); further: series mostly up to about 92 µM; nearly all actives have a fitted effect of over 50% in size
Procedure, shortened: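 Counter screen in wild-type HCT-116 cells: compounds dissolved in DMSO are pin-transferred onto overnight-plated cells and left 2hr at 37C. ATP-based CellTiter-Glo luminescence then measures viable cells.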

[5] = qHTS assay to identify small molecule agonists of the sonic hedgehog signaling (Shh) pathway (AID 1259368; calls by dose curve;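 further: NIH/3T3-derived 3T3Gli1-Luc cells carrying a stable Gli1-driven firefly luciferase reporter; series mostly up to about 92 µM; nearly all actives have a fitted effect of over 15% in size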)
Procedure, shortened: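 Following a 24 hr incubation with DMSO-dissolved compounds at 37 C, 5% CO2, Gli1-Luc NIH/3T3-derived cells received luciferase reagent for 30 min at room temperature prior to luminescence measurement.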

[6] = molecular target: Estrogen receptor beta (Homo sapiens) (UniProt Q92731); test: qHTS assay to identify small molecule agonists of the estrogen receptor beta (ER-beta) signaling pathway (AID 1259377; active means well fitted activation curve with a large enough effect in the signal ratio in the repeat runs, not every such curve was filed as active; the % refers to the signal ratio)
Chain of Estrogen receptor beta (Homo sapiens) (Q92731 whole entry, looked up, the tested form may be a part): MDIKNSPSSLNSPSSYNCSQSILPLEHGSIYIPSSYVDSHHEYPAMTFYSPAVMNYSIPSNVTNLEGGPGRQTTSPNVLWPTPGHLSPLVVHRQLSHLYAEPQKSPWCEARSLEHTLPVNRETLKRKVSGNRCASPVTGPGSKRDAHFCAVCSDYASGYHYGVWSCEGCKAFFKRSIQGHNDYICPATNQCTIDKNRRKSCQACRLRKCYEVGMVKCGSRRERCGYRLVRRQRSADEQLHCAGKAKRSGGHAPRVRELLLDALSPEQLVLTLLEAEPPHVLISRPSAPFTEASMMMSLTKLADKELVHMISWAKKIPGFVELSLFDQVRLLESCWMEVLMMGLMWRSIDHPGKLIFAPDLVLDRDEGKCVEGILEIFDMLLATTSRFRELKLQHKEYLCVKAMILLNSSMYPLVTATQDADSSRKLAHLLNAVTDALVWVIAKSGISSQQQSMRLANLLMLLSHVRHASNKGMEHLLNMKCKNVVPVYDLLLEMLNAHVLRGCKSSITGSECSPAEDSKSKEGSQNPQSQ
Procedure, shortened: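 Agonist mode cell assay in GripTite HEK293T cells expressing an ER-beta fusion that drives beta-lactamase from an Upstream Activator Sequence; 16 hr compound exposure at 37C, then 2 h LiveBLAzer B/G FRET substrate at room temperature, fluorescence read-out.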

[7] = molecular target: Estrogen receptor beta (Homo sapiens) (UniProt Q92731); test: qHTS assay to identify small molecule antagonists of the estrogen receptor beta (ER-beta) signaling pathway (AID 1259378; active means well fitted inhibition curve with a large enough effect in the signal ratio in the repeat runs, not every such curve was filed as active; the % refers to the signal ratio; further: potency means the concentration at half of the fitted maximal effect)
Procedure, shortened: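 ER-beta-UAS-bla HEK293T cells in 2% charcoal-stripped FBS medium treated with compound plus 1nM final 17-beta-estradiol for 16 hr at 37C. Beta-lactamase reporter read by FRET substrate fluorescence after 2 hours at room temperature.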

[8] = qHTS assay to identify small molecule antagonists of the estrogen receptor beta (ER-beta) signaling pathway - cell viability counter screen (AID 1259382); further: nearly all actives have a fitted effect of over 55% in size; further: potency means the concentration at half of the fitted maximal effect
Procedure, shortened: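 CellTiter-Glo ATP luminescence measured after the LiveBLAzer read in the same wells; ER-beta-UAS-bla HEK293T cells, 16 hr compound treatment with 1nM 17-beta-estradiol agonist at 37C, 5% CO2.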

[9] = qHTS assay to identify small molecule agonists or antagonists of the thyroid stimulating hormone receptor (TSHR) signaling pathway - wild type cell line counter screen (AID 1259384; calls by dose curve)
Procedure, shortened: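 Wild-type Hek293 cells, 800/well, 18 h at 37C, then compound with Ro20-1724 for 30 min RT. cAMP by HTRF (cAMP-d2/anti-cAMP cryptate), 1 h RT, fluorescence read. 15 concentrations, triplicates.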

[10] = molecular target: Thyrotropin receptor (Homo sapiens) (UniProt P16473); test: qHTS assay to identify small molecule antagonists of the thyroid stimulating hormone receptor (TSHR) signaling pathway (AID 1259385; calls by dose curve; further: nearly all actives have a fitted effect of over 20% in size)
Chain of Thyrotropin receptor (Homo sapiens) (P16473 whole entry, looked up): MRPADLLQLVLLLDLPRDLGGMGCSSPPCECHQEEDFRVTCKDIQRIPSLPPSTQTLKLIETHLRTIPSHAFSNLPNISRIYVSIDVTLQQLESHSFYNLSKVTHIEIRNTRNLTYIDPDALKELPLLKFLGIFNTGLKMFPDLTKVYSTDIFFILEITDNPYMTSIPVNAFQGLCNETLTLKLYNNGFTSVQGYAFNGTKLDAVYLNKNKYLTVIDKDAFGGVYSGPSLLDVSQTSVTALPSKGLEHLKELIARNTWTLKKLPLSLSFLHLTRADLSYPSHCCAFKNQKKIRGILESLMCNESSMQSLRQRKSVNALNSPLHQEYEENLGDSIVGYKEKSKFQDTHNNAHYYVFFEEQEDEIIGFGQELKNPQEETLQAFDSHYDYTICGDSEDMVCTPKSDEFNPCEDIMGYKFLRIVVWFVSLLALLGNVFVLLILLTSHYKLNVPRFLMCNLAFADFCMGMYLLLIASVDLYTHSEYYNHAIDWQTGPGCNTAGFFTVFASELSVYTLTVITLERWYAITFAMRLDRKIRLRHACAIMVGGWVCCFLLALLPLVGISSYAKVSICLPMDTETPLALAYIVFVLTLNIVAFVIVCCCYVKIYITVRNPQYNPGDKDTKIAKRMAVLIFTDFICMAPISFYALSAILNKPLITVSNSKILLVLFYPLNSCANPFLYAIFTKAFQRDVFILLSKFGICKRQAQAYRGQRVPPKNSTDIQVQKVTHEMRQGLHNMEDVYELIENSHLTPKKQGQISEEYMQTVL
Procedure, shortened: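 TSHR-HEK293 cells (800/well) plated 18 h, then compounds with Ro20-1724 and TSH at 1.5 ng/mL final, 30 min at room temperature. cAMP quantified by HTRF (cAMP-d2/anti-cAMP-cryptate, 1 h); 15 concentrations in triplicate.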

[11] = qHTS assay to identify small molecule HDAC inhibitors (AID 1259364);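 further: wild-type HCT-116 cells with endogenous class I/II HDAC activity; top concentration of the series differs between compounds; nearly all actives have a fitted effect of over 45% in size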
Procedure, shortened: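 HCT-116 wt cells, 1,500/well, overnight attach. Compounds (DMSO) 2 h, 37 °C. HDAC-Glo I/II, 30 min RT. Luminescence.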

[12] = qHTS assay to identify small molecule agonists of the sonic hedgehog signaling (Shh) pathway - cell viability counter screen (AID 1259366); further: nearly all actives have a fitted effect of over 50% in size
Procedure, shortened: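 Cells are plated at 2,000 per well and left 4hr at 37C, 5% CO2 before compound addition. After 23hr of treatment, CellTiter-Fluor reagent is added for 1hr at 37C and fluorescence is measured.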

[13] = qHTS assay to identify small molecule antagonists of the sonic hedgehog signaling (Shh) pathway - cell viability counter screen (AID 1259367); further: nearly all actives have a fitted effect of over 55% in size; further: potency means the concentration at half of the fitted maximal effect
Procedure, shortened: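 Fluorescence read-out (CellTiter-Fluor, 1 hr at 37C) taken after 23 hr compound treatment of 3T3 Gli1-Luc cells stimulated with conditioned medium. Cells were seeded at 2,000 per well and pre-incubated 4 hr.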

[14] = qHTS assay to identify small molecule agonists of the androgen receptor (AR) signaling pathway in the presence of an antagonist - cell viability counter screen (AID 1259379);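 further: MDA-kb2 human breast cancer cells carrying an MMTV luciferase reporter; series mostly up to about 92 µM; nearly all actives have a fitted effect of over 25% in size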
Procedure, shortened: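 Each compound was tested at 15 concentrations on MDA-kb2 cells in the presence of 3.0uM nilutamide. Viability was measured by CellTiter-Fluor fluorescence after a 16 hr incubation at 37C in a CO2-free atmosphere.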

[15] = qHTS assay to identify small molecule agonists of the estrogen receptor beta (ER-beta) signaling pathway - cell viability counter screen (AID 1259380); further: nearly all actives have a fitted effect of over 30% in size
Procedure, shortened: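 Compounds dissolved in DMSO were pin-transferred onto ER-beta-UAS-bla HEK293T cells that had settled 6 hr, and exposure ran 16 hr at 37C. Following the reporter read, CellTiter-Glo luminescence after 30 min at room temperature indicated cytotoxicity.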

[16] = qHTS assay to identify small molecule antagonists of the sonic hedgehog signaling (Shh) pathway (AID 1259369; calls by dose curve; further: nearly all actives have a fitted effect of over 45% in size)
Procedure, shortened: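 Read-out is luminescence from a firefly luciferase gene controlled by the Gli1 response element, in 3T3Gli1-Luc cells pre-incubated 4hr then exposed to compounds and conditioned medium for 24hr.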

[17] = molecular target: Estrogen receptor (Homo sapiens) (UniProt P03372); test: qHTS assay to identify small molecule agonists of the estrogen receptor alpha (ER-alpha) signaling pathway in the presence of an antagonist (AID 1259383; calls by dose curve; further: top concentration of the series differs between compounds; nearly all actives have a fitted effect of over 15% in size)
Procedure, shortened: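 Luminescent ERE-luciferase reporter, VM7Luc4E2 cells (endogenous ER-alpha); 10.0nM ICI-182,780 final; 15-point compound titration; 22hr at 37C; ONE-Glo, 30min RT.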

[18] = molecular target: Androgen receptor (Homo sapiens) (UniProt P10275); test: qHTS assay to identify small molecule antagonists of the androgen receptor (AR) signaling pathway using the MDA cell line in the presence of 0.5 nM R1881 (AID 1259243); further: nearly all actives have a fitted effect of over 50% in size; further: potency means the concentration at half of the fitted maximal effect
Chain of Androgen receptor (Homo sapiens) (P10275 whole entry, looked up): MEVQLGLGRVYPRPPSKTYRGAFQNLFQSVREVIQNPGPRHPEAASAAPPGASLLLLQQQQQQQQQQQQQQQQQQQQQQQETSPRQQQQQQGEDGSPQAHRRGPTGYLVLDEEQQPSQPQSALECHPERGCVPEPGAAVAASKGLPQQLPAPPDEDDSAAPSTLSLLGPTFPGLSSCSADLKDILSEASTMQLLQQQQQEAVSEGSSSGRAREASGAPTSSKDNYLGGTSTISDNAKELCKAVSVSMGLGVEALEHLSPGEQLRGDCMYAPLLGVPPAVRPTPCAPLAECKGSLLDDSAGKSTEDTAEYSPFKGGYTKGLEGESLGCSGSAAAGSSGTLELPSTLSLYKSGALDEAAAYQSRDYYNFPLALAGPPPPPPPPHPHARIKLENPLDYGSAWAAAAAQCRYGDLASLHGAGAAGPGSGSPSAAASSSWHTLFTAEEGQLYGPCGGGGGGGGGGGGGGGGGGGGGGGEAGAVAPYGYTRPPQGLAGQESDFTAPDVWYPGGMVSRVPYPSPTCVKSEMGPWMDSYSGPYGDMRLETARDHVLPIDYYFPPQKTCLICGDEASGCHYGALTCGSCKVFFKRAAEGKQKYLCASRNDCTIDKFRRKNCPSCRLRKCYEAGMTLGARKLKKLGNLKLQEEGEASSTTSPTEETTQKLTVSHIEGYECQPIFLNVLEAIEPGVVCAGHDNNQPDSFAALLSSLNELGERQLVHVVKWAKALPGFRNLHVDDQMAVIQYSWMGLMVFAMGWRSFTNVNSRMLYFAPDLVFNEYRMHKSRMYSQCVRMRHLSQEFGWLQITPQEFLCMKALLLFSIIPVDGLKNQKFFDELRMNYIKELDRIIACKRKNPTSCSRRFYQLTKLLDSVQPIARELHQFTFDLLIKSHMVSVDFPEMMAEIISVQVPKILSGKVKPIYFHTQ
Procedure, shortened: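 Luminescence from an AR/GR-responsive MMTV-luciferase construct in MDA-kb2 breast carcinoma cells, read 30 min after ONE-Glo, following 16 hr co-treatment with compounds and 0.5 nM R1881.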

[19] = molecular target: Androgen receptor (Homo sapiens) (UniProt P10275); test: qHTS assay to identify small molecule agonists of the androgen receptor (AR) signaling pathway in the presence of an antagonist (AID 1259381; calls by dose curve; further: nearly all actives have a fitted effect of over 15% in size)
Procedure, shortened: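 Plated MDA-kb2 cells (3,000/well) were pre-incubated 5hr, given nilutamide (3.0uM final) or buffer, then dosed with compounds in DMSO at 15 concentrations. Luciferase activity was quantified by luminescence after 16hr at 37C.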

Compound | Potency [1] | Potency [2] | outcome [3] | Potency [4] | Potency [5] | Potency [6] | Potency [7] | Potency [8] | outcome [9] | Potency [10] | Potency [11] | Potency [12] | Potency [13] | Potency [14] | Potency [15] | Potency [16] | Potency [17] | Potency [18] | Potency [19]
CN1C[C@H](C(=O)N[C@]2(C)O[C@@]3(O)[C@@H]4CCCN4C(=O)[C@H](Cc4ccccc4)N3C2=O)C=C2c3cccc4[nH]cc(c34)C[C@H]21 | inactive | 27.4 µM (active) and inactive | inactive | inactive | inactive | inactive | 27.4 µM (active) | 54.7 µM (active) | inactive | inactive |  |  |  |  |  |  |  |  | 
OCC1CO1 (configuration not stated) | inactive | inactive |  | inactive | inactive |  |  | inactive |  |  | inactive | inactive | inactive | inactive | inactive |  |  |  | 
C=CCOC(=O)C(C)(C)OC(=O)c1cc(-n2c(=O)cc(C(F)(F)F)n(C)c2=O)ccc1Cl | inactive |  |  | inactive | inactive | inactive | inactive | inactive |  |  | inactive | inactive | inactive | inactive |  | inactive | inactive |  | 
CC1(C)[C@H](C(=O)O[C@H](C#N)c2cccc(Oc3ccccc3)c2)[C@@H]1C=C(Br)Br | inactive |  |  | inactive | inactive |  | inactive | inactive | inactive | inactive | inactive | inactive | inactive | inactive | inactive | inactive |  | inactive | inactive
NC(=O)CF |  | inactive |  | inactive | inactive |  |  | inactive | inactive | inactive | inactive | inactive | inactive | inactive | inactive | inactive | inactive |  | 
O=P(OCC(Br)CBr)(OCC(Br)CBr)OCC(Br)CBr (configuration not stated) | inactive |  |  | inactive | inactive | inactive | 23.1 µM (active) | inactive | inactive | inactive | inactive |  | 55.2 µM (active) |  |  | inactive | inactive | 31 µM (active) and 51.7 µM (active) | inactive
C=CC(C)(CCC=C(C)C)OC(=O)c1ccccc1N (configuration not stated) | inactive |  |  | inactive | inactive |  |  | inactive | inactive | inactive |  | inactive | inactive | inactive | inactive |  |  |  | 
FC(Cl)(Cl)C(F)(Cl)Cl | inactive | inactive |  | inactive | inactive |  |  | inactive | inactive | inactive | inactive | inactive | inactive | inactive |  | inactive |  |  | 
CCC(C)Cl (configuration not stated) | inactive | inactive |  | inactive | inactive | inactive | inactive | inactive | inactive | inactive | inactive | inactive | inactive | inactive | inactive | inactive | inactive |  | 
